Compound activity: PubChem BioAssay, several laboratories
CYP2C9 activ: activators of human CYP2C9; P11712; recombinant CYP2C9, luciferin-H conversion, luminescence; active compounds read high; factor 1 = untreated enzyme, 0 = blocked; activation factor at 5 µM; 96,000 compounds, 1.4% hits;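 active = activation factor of 2 or more for CYP2C9 at a 5 µM dose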;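 also: 0 = sulfaphenazole-blocked wells and 1 = vehicle-only wells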
Target sequence (P11712 whole entry, looked up): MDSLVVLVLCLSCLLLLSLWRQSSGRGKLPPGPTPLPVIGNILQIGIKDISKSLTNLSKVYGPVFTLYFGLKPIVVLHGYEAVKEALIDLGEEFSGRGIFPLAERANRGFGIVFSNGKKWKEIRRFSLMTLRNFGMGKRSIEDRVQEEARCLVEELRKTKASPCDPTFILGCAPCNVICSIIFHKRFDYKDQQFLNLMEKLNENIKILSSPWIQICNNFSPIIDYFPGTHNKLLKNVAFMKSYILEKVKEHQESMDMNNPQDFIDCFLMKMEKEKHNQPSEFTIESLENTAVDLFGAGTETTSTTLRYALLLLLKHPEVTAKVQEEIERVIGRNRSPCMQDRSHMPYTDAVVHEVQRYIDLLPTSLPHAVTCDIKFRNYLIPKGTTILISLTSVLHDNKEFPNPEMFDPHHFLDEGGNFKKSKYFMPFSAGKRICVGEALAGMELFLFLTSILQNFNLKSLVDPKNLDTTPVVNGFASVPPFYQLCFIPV
EphB4 ephrin blk: blocks human EphB4 binding to ephrin-B2; EphB4 LBD / TNYL-RAW-Alexa532 peptide, fluorescence polarization; 97,000 compounds, 0.15% hits; inhibition, % at 7 µM; P54760; AID 720;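 active = inhibition above the screen-wide mean inhibition plus 3 SD, cut at about 15% in these data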;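 also: 0% = DMSO wells and 100% = excess unlabeled TNYL-RAW peptide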
CYP2C19 activ: activators of human cytochrome P450 2C19 | P33261 | recombinant CYP2C19, luciferin-H EGE luminescence; active compounds read high; 0 = fully inhibited enzyme, 1 = untreated enzyme | activation factor at 5 µM | 96,000 tested, under 10 active | AID 1025;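 active = activation factor of at least 2 at 5 µM in the primary screen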;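 also: 0 = wells with 2.5 mM tranylcypromine and 1 = vehicle-only wells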
CYP2C9 inhib: blocks human cytochrome P450 2C9; 96,000 compounds, 20% hits; AID 777; P11712; CYP2C9 Supersomes, luciferin-H conversion, luminescence; inhibition, % at 5 µM;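 active = blocking of liver enzyme CYP2C9 beyond about 50% at 5 µM, limit read from the data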
CYP2C19 inhib: human CYP2C19 inhibition | P33261 | inhibition, % at 5 µM | CYP2C19 Supersomes, luciferin-H EGE luminescence, 30 min | 96,000 compounds, 21% hits;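 active = CYP2C19 inhibition above a set limit at 5 µM in the primary screen, cut at about 50% in these data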;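 also: plate controls were negative control wells for no effect and 2.5 mM tranylcypromine positive control for full effect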
Active calls of the source: *; / = no result shown. This is a sample that favours compounds with a hit; in the whole collection about 27% have one here.

SMILES	CYP2C9 activ	EphB4 ephrin blk	CYP2C19 activ	CYP2C9 inhib	CYP2C19 inhib
O=C(CCC(=O)N1CCN(S(=O)(=O)c2ccccc2)CC1)c1cccs1	0.7	12	0.8	32	25
CCOC(=O)c1ccc(NCc2nc3ccccc3n2C)cc1	0.7	-7	0.8	27	17
COc1ccc(COC(=O)Nc2cc3c(C(F)(F)F)nn(C)c3s2)cc1	1.1	-6	0.5	-10	49
O=C(NCCNc1ccc([N+](=O)[O-])cc1C(F)(F)F)c1ccccc1F	1.1	1	0.1	-6	92*
COc1ccc(OCCCSc2ncccn2)cc1	0.8	-7	0.4	22	64*
Cc1ccc(C)c(NC(=O)CSc2nc3c(c(=O)n2C)SC(C)C3)c1 (configuration not stated)	0.3	/	0.8	66*	17
CCNC(=O)COc1cccc2ccccc12	1.1	1	0.5	-11	54*
O=P(O)(CCc1ccccn1)CN1CCCCC1	0.9	-5	1	8	2
CCc1ccc(CCC(=O)Nc2sc3c(c2C#N)CCCC3)o1	0.7	1	0.9	34	9
CCOC(=O)/C(=N\Nc1ccc(Cl)cc1)c1csc(Nc2ccccc2)n1	0.1	-3	0.9	87*	12
O=c1cc(O)n(-c2ccc(F)cc2)c(=S)[nH]1	1.1	3	0.9	-10	8
Cc1ccc(NC(=O)CS(=O)CC(=O)Nc2ccc3c(c2)OCO3)cc1Cl (configuration not stated)	0.5	2	0.9	51*	11
CCCOc1ccc(Cn2c(C)nc([N+](=O)[O-])c2SCC(O)COC)cc1[N+](=O)[O-] (configuration not stated)	0.6	0	0.6	43	42
CC(=O)Oc1cccc(/C=c2\sc3nc(-c4ccco4)nn3c2=O)c1	0.8	-1	0.9	22	13
CC1CC(=O)N(CC(=O)NCc2ccco2)c2ccccc2S1 (configuration not stated)	1	/	0.5	2	52*
O=C(NCc1ccc2c(c1)OCO2)C1CCC(CNc2c(N3CCCCC3)c(=O)c2=O)CC1 (configuration not stated)	0.7	0	1	29	4
CC(=O)N=c1cccc(NC(C)=O)n1O	1.2	4	1.1	-16	-13
COc1ccc(-c2nnc(SCc3cc(C)ccc3C)n2N)cc1	1.2	1	0.4	-16	62*
CCCC(CCC(=O)Nc1ccc(C(=O)OC)cc1)C(=O)O (configuration not stated)	/	5	/	/	/
Cc1nn2c3c(cnc2c1-c1ccccc1)C(=O)CC(c1ccco1)C3 (configuration not stated)	0.7	-3	1.1	27	-8
C=CCC(c1ccccc1F)N(CCN1CCOCC1)C(=O)Nc1cccc(Cl)c1 (configuration not stated)	0.1	-10	0.7	87*	31
CCC(Sc1nc2n[nH]c(C)c2c(=N)n1-c1cccc(Cl)c1)C(=O)NCCOC (configuration not stated)	0.4	-9	0.7	65*	35
CCOc1cc(C)c(Cl)cc1S(=O)(=O)NCC1CCCO1 (configuration not stated)	1.2	1	0.1	-25	90*
COC(=O)/C(C#N)=C1/SC=C(C)N1c1ccccc1	1.2	1	1	-16	2
Cn1c(=O)c2c([nH]c(=O)n2C)n(C)c1=O	/	-6	/	/	/
SMILES	CYP2C9 activ	EphB4 ephrin blk	CYP2C19 activ	CYP2C9 inhib	CYP2C19 inhib
O=C(c1ccc2c(=O)n(Cc3ccc4c(c3)OCO4)c(=S)[nH]c2c1)N1CCCCC1	0.9	7	0.9	6	10
CCC(C)NS(=O)(=O)c1ccc(-c2csnn2)s1 (configuration not stated)	0.6	2	0	37	100*
CN(c1ccccc1C(=O)Nc1ccc(S(=O)(=O)N2CCCCC2)cc1)S(C)(=O)=O	0.8	-1	1.1	16	-12
c1coc(CN2CCN(C(c3cccs3)c3nnnn3C3CCCC3)CC2)c1 (configuration not stated)	0.8	0	0.7	21	28
COc1cccc(NC(=O)CCS(=O)(=O)c2cccs2)c1	0.4	/	0.4	58*	60*
Cc1ccc(N2C(N)=C(C#N)C(c3ccsc3)C3=C2CC(C)(C)CC3=O)cc1 (configuration not stated)	0.2	8	0.6	83*	43
CCCc1ccc(OCC(O)CN2CCN(c3ccccc3)CC2)cc1 (configuration not stated)	0.6	-2	0.3	38	73*
Cc1ccc(S(=O)(=O)N2CCOCC2)cc1C(=O)OCC(=O)Nc1ccc2c(c1)OCO2	0.5	0	0.6	53*	41
CCSc1nc(O)c(C2OC(=O)c3c2ccc(OC)c3OC)c(=O)n1CC (configuration not stated)	0.8	9	0.8	18	15
CN(C)C(=O)N1CCC(C(=O)NCc2ccccc2)CC1	0.9	/	1	6	0
Cc1cccc(S(=O)(=O)Nc2nc3ccccc3nc2NCc2ccco2)c1	0	-5	0.7	95*	26
O=C(Nc1nc(-c2ccccc2)cs1)c1cccc(S(=O)(=O)N2CCN(Cc3ccccc3)CC2)c1	0.1	-5	0.5	90*	53*
Cc1cc(C)nc(SCc2nc3nc(C)cc(C)n3c2Br)n1	1	5	0.9	-2	6
O=C1CN(C(=O)COC(=O)c2ccccc2NC(=O)c2ccco2)c2ccccc2N1	0.2	-1	0.6	76*	38
O=C(NC(=S)N1CCCc2ccccc21)c1ccccc1	0.9	4	0.5	6	51*
N#Cc1c(N2CCN(C(=O)c3ccccc3)CC2)nc(-c2ccccc2)c2c1CCCC2	0.3	-5	0.4	72*	62*
Cc1nn(-c2ccccc2)c(N)c1C(O)(CSc1nccn1C)C(F)(F)F (configuration not stated)	0.1	1	0.1	87*	93*
CCn1c(SCC(=O)Nc2nccs2)nnc1-c1ccc(S(=O)(=O)N2CCCCCC2)cc1	0.5	5	0.8	52*	17
CCCCCCS(=O)Cc1ccccc1 (configuration not stated)	1.1	/	0.1	-5	91*
CCOC(=O)Cc1c(C)nc2c(-c3ccccc3)c[nH]n2c1=O	0.8	/	1.1	20	-6
Nc1cc(-c2ccc(Cl)cc2)nn1S(=O)(=O)c1cccc2nsnc12	0.1	0	0.1	86*	94*
C=CCN1C(=O)CN=C1Nc1ccc(OC)cc1OC	1	-10	1	0	2
COc1ccc(-n2cnnc2SCC(=O)NCc2cccs2)cc1	0.9	7	0.9	10	11
CSCCOC(=O)C1=C(C)Nc2ccc(C)cc2S1	0.4	0	0.5	61*	50
CCSc1nnc(Nc2ccccc2)s1	1	-5	0.7	3	29
